Results on 35 targets are retold here after the supplement of paper PMC10849652.

Of roughly 7,900 targets only a part is listed; those with a hit were picked by preference. About 0.6% of all pairs of compound and target were hits.

UniProt Q6P1L5, sequence (Q6P1L5 whole entry, looked up): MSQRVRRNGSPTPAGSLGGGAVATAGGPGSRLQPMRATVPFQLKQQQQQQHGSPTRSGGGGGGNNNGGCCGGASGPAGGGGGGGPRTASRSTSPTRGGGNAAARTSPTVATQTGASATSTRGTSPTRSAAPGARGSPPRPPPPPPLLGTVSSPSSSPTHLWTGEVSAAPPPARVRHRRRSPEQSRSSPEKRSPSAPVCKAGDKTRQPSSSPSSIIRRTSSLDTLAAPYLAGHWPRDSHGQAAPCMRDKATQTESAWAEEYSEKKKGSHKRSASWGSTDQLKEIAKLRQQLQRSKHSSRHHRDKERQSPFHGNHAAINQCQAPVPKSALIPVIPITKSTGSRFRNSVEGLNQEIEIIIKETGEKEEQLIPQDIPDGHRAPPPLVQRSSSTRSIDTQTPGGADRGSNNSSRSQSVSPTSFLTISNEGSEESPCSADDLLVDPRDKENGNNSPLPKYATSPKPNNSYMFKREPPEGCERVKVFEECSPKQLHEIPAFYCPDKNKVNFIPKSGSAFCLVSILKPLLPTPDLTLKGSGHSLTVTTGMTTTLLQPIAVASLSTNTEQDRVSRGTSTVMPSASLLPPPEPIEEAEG
UniProt Q96GQ7, sequence (Q96GQ7 whole entry, looked up): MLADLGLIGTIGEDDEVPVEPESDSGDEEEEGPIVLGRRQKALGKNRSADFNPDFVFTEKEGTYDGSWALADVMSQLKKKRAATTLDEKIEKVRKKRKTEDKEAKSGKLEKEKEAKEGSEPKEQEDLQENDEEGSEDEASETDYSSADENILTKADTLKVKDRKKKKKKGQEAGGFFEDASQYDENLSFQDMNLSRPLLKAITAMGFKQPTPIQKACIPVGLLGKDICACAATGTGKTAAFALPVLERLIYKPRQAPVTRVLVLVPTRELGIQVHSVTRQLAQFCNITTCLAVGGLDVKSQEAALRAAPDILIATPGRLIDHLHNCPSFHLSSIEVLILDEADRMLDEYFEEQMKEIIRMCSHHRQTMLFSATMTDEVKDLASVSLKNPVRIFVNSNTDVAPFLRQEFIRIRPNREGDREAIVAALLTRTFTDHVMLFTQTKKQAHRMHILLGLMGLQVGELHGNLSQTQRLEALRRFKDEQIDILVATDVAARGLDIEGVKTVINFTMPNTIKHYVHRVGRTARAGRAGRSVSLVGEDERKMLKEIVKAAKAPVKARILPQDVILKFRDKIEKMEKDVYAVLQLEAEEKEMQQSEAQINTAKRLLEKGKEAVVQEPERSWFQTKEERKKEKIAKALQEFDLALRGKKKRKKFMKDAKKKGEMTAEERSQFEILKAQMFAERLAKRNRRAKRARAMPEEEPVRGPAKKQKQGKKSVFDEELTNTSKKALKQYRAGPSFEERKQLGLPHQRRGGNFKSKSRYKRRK
UniProt Q6UX07, sequence (Q6UX07 whole entry, looked up): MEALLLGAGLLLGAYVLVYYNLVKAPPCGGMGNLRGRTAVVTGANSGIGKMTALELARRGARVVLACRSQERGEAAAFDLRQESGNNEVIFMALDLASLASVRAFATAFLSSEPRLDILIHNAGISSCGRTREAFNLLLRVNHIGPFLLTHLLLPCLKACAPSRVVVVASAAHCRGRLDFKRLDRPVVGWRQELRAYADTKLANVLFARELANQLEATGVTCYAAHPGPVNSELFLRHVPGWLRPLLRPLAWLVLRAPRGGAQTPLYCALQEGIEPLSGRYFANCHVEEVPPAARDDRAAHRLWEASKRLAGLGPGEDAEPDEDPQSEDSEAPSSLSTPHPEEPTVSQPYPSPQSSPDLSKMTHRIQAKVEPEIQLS
UniProt Q96G46, sequence (Q96G46 whole entry, looked up): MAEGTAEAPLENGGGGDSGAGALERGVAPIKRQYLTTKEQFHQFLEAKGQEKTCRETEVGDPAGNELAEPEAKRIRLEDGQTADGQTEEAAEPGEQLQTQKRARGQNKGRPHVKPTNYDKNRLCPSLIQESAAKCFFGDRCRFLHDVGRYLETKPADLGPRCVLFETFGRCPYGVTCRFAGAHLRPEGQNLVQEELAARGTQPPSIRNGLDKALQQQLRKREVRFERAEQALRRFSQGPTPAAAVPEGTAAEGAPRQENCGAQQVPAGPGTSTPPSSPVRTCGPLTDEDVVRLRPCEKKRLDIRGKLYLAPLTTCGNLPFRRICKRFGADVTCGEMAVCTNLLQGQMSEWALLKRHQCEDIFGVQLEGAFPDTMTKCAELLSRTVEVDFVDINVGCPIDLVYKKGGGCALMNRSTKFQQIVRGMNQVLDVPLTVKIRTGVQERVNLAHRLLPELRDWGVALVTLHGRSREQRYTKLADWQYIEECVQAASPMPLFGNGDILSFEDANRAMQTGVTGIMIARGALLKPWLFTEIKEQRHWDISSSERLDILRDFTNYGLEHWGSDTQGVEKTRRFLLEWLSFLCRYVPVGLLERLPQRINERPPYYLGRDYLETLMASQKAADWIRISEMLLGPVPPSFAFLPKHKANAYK
UniProt P80370, sequence (P80370 whole entry, looked up): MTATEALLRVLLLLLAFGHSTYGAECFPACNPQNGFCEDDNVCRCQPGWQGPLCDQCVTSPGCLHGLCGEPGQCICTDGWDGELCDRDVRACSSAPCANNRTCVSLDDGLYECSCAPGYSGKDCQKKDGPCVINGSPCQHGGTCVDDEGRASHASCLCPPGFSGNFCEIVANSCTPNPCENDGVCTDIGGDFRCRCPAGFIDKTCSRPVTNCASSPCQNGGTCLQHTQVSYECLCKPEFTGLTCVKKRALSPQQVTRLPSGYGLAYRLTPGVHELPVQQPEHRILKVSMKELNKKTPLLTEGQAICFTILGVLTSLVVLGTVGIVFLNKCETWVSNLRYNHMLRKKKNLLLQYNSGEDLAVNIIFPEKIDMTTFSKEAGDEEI
UniProt O00418, sequence (O00418 whole entry, looked up): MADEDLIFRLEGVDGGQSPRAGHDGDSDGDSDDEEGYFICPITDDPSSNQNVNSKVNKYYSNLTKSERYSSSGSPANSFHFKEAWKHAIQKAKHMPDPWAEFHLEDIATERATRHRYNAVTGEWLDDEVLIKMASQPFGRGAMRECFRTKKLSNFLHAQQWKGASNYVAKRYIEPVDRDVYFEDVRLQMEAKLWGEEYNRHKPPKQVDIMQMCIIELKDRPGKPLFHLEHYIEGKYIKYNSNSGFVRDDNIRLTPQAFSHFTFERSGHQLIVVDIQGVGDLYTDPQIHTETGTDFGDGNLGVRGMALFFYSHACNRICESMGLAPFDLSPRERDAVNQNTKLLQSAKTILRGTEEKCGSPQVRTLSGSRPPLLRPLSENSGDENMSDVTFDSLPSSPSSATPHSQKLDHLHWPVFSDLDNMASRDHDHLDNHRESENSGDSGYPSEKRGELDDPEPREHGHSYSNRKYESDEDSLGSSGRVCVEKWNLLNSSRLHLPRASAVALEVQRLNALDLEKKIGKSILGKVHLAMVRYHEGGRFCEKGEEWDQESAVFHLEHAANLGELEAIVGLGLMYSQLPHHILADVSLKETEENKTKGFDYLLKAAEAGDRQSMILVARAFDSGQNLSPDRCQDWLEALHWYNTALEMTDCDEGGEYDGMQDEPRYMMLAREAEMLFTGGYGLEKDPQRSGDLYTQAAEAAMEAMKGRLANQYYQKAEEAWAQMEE
UniProt Q96RI0, sequence (Q96RI0 whole entry, looked up): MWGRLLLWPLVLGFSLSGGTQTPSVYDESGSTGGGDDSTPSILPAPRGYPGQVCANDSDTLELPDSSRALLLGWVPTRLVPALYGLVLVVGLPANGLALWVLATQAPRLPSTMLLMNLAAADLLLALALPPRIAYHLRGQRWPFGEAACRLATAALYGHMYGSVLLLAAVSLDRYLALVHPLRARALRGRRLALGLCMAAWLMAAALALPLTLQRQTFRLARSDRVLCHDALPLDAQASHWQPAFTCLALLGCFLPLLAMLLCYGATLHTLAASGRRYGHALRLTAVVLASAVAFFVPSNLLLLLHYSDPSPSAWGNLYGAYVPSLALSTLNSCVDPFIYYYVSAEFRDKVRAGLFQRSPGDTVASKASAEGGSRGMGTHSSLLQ
UniProt Q4LDG9, sequence (Q4LDG9 whole entry, looked up): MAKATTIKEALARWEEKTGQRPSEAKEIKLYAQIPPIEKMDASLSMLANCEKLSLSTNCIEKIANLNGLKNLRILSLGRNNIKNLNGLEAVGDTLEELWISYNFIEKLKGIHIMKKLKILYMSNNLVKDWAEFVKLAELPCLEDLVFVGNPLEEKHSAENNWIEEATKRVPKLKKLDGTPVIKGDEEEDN
UniProt P25774, sequence (P25774 whole entry, looked up): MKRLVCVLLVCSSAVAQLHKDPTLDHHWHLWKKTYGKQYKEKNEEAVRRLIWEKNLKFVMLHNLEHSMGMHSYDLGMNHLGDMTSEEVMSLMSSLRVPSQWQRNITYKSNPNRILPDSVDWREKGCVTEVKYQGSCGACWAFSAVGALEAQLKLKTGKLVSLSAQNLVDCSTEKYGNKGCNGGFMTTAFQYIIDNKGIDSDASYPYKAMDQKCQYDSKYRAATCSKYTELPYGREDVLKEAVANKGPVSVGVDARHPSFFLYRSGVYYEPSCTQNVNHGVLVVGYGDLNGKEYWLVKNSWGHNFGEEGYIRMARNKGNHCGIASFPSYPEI
UniProt Q9H777, sequence (Q9H777 whole entry, looked up): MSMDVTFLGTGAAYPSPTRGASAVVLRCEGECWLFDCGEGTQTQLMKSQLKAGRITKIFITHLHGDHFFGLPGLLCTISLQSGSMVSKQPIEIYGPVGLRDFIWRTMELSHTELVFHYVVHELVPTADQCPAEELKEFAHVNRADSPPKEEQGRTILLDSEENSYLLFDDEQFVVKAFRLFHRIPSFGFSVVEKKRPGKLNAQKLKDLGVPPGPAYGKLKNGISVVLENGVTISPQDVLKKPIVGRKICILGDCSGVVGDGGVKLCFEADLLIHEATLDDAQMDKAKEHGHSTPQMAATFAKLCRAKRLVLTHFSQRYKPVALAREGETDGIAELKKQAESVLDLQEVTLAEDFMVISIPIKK

Compound in one experiment: CC1=C(SC2=C1C(=N[C@H](C3=NN=C(N32)C)CC(=O)N)C4=CC=C(C=C4)Cl)C
Description: log2 fold change, soluble protein after heating vs DMSO (PISA); higher = thermal stabilisation; K562 cells, 10 uM, 30 min; active = over 0.2 and 3.5 SD of the protein, either way, in both replicates (recomputed). In outline:
(§1)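 Aliquots of K562 cells (2×10^6 cells/mL) treated with 10 μM compound for 30 min were heated for 3 min over 48°C-58°C. After pooling and extraction in PBS with 0.5% NP-40 at 4°C, soluble protein from a 21,000xg, 90 min spin was quantified by TMTpro 16plex LC-MS/MS with channel sums equalised. Thermal stability is expressed against control samples, from duplicates, as a log2 fold change.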
Regarding DBNL (UniProt Q9UJU6), the log2 fold change was -0.04 (inactive).

For the target F2RL3 (UniProt Q96RI0), the log2 fold change was 0.175 (inactive).

For the target DHRS13 (UniProt Q6UX07), the log2 fold change is 0.084 (inactive).

Take EIF4G1 (UniProt Q04637): the log2 fold change was -0.032 (inactive).

In the case of DNM2 isoform 4 (UniProt P50570), the log2 fold change is 0.065 (inactive).

As for FAM117B (UniProt Q6P1L5), the log2 fold change is 0.283 (inactive).

As to DNAL1 (UniProt Q4LDG9), the log2 fold change is 0.086 (inactive).

Turning to CWF19L2 (UniProt Q2TBE0), the log2 fold change was -0.169 (inactive).

Regarding ELOVL7 (UniProt A1L3X0), the log2 fold change was 0.077 (inactive).

Regarding EEF2K (UniProt O00418), the log2 fold change was 0.001 (inactive).

In the case of FAM3A (UniProt P98173), the log2 fold change is -0.001 (inactive).

As for DDX27 (UniProt Q96GQ7), the log2 fold change was -0.197 (inactive).

Consider DLK1 (UniProt P80370), for which the log2 fold change was 0.065 (inactive).

For the target EDRF1 (UniProt Q3B7T1), the log2 fold change was 0.245 (inactive).

ELAC1 (UniProt Q9H777): the log2 fold change is 0.123 (inactive).

With DYNC1I2 isoform 2 (UniProt Q13409), the log2 fold change was -0.059 (inactive).

Regarding ELF1 (UniProt P32519), the log2 fold change was 0.008 (inactive).

On to DCP2 (UniProt Q8IU60), for which the log2 fold change was -0.121 (inactive).

Turning to DUS3L (UniProt Q96G46), the log2 fold change was 0.04 (inactive).

As for CTSS (UniProt P25774), the log2 fold change was -0.004 (inactive).

Take EIF2AK3 (UniProt Q9NZJ5): the log2 fold change is -0.027 (inactive).

In the case of CYB561A3 isoform 2 (UniProt Q8NBI2), the log2 fold change was -0.009 (inactive).

On to EHBP1 (UniProt Q8NDI1), for which the log2 fold change was -0.163 (inactive).

Compound in another experiment: CC1=C2C(=CC=C1)N=C(N(C2=O)C3=CC=CC=C3C)CN4C=NC5=C(N=CN=C54)N
Described as above. The method in brief:
as §1
For CYP24A1 (UniProt Q07973), the log2 fold change is -0.175 (inactive).

F2RL3 (UniProt Q96RI0): the log2 fold change was 0.06 (inactive).

Take DHRS13 (UniProt Q6UX07): the log2 fold change was 0.099 (inactive).

On to EIF4G1 (UniProt Q04637), for which the log2 fold change is 0.011 (inactive).

For FAM117B (UniProt Q6P1L5), the log2 fold change is 0.116 (inactive).

With DNAL1 (UniProt Q4LDG9), the log2 fold change was -0.264 (inactive).

As for ELMO1 (UniProt Q92556), the log2 fold change is 0.026 (inactive).

With FAM207A (UniProt Q9NSI2), the log2 fold change is 0.001 (inactive).

As for ENTR1 (UniProt Q96C92), the log2 fold change is 0.191 (inactive).

With EEF2K (UniProt O00418), the log2 fold change was 0.145 (inactive).

Regarding FAM3A (UniProt P98173), the log2 fold change was 0.038 (inactive).

As for DDX27 (UniProt Q96GQ7), the log2 fold change is -0.157 (inactive).

On to DLK1 (UniProt P80370), for which the log2 fold change was 0.198 (inactive).

With EIF3J isoform 2 (UniProt O75822), the log2 fold change was 0.25 (inactive).

On to DDX11 (UniProt Q96FC9), for which the log2 fold change was 0.335 (inactive).

Consider DERPC (UniProt P0CG12), for which the log2 fold change was -0.015 (inactive).

On to DOP1A (UniProt Q5JWR5), for which the log2 fold change is 0.049 (inactive).

Take FAM135A (UniProt Q9P2D6): the log2 fold change is 0.106 (inactive).

Take ELAC1 (UniProt Q9H777): the log2 fold change was 0.146 (inactive).

As for DCP2 (UniProt Q8IU60), the log2 fold change was -0.044 (inactive).

For the target DUS3L (UniProt Q96G46), the log2 fold change is -0.057 (inactive).

Turning to CTSS (UniProt P25774), the log2 fold change is -0.033 (inactive).

Take CTNNBL1 (UniProt Q8WYA6): the log2 fold change was 0.17 (inactive).

For the target DENND1A isoform 6 (UniProt Q8TEH3), the log2 fold change was 0.146 (inactive).

Take FADS1 (UniProt F5GYH4): the log2 fold change is -0.02 (inactive).
